High-throughput results deposited in PubChem by Buhrlage Lab, Dana-Farber Cancer Institute and Novartis Institutes for BioMedical Research (Cambridge, Mass).
This is a sample that favours compounds with a hit; in the whole collection about 11% have one here.
OTUD3 inh = blocks human OTUD3 ubiquitin-rhodamine cleavage; Q5T2D3; purified OTUD3, Ub-rhodamine fluorescence, 2 h; inhibition, % at 25 µM; 47,000 tested, 0.7% active
USP28 block = inhibitors of human USP28 deubiquitinase; purified USP28, Ub-rhodamine cleavage fluorescence, 30 min; inhibition, % at 25 µM; 47,000 tested, 3% active
Target sequence (Q96RU2 whole entry, looked up): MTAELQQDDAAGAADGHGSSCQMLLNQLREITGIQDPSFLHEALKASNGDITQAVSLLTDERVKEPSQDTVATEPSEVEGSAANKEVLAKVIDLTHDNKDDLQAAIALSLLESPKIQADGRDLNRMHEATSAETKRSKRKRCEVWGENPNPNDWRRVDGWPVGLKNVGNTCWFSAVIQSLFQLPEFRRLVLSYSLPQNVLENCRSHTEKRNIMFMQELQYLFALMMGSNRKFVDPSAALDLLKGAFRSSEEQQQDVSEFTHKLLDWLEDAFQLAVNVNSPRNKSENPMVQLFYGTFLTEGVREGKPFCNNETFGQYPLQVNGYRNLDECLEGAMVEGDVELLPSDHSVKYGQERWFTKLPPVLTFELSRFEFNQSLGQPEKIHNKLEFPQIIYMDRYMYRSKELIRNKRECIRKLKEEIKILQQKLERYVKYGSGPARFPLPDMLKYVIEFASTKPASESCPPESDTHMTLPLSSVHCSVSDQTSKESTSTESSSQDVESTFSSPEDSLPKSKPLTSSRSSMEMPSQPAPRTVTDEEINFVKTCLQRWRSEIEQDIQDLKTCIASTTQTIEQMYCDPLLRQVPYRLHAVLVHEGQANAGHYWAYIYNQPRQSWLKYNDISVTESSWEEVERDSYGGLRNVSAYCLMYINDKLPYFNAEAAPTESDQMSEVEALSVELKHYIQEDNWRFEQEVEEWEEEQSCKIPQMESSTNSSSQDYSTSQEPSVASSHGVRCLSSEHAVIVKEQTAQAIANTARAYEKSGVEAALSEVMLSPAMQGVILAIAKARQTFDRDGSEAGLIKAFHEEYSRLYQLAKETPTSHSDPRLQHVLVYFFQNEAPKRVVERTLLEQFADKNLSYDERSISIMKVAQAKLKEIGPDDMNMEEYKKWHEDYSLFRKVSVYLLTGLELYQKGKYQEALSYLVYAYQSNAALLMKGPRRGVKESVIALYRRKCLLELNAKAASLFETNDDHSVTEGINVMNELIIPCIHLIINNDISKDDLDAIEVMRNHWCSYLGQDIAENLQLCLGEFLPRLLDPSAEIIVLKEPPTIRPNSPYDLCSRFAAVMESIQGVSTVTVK
USP17 block = human USP17-like deubiquitinase inhibition. A8MUK1. purified USP17, Ub-rhodamine cleavage fluorescence, 3 h. inhibition, % at 50 µM. 47,000 tested, 6.5% active. AID 1645855
USP30 inh = inhibitors of human USP30 deubiquitinase. Q70CQ3. purified USP30, Ub-rhodamine cleavage fluorescence. inhibition, % at 25 µM. AID 1645860. 47,000 tested, 5.3% active
Active calls of the source: *; i = inactive; . = no result given. No stated cut-off is given here; in the data, active means inhibition above about 30%; inactive means the rest.

SMILES	OTUD3 inh	USP28 block	USP17 block	USP30 inh
Cc1ccc(S(=O)(=O)N2C[C@H]3CN(C)CC[C@H]32)cc1	0.4	-0.1	4.7	14.5
CCC(CC)n1[nH]c(=O)c2c1NC(=O)CSC2c1ccc2c(c1)OCO2 (configuration not stated)	7.7	27.8	64.8*	15.7
CN(C)Cc1c[nH]c2c(OCc3ccccc3)cccc12	14.5	45.5*	8.1	34.9*
CN1CC[C@@H]2[C@H](C1)CN2S(=O)(=O)c1ccccc1	-10.6	-4.8	-6.8	-11.2
CC(C)N1CCOCC2(CN(C(=O)c3cccnc3)CCO2)C1 (configuration not stated)	6.6	0.1	-6.4	17.7
Oc1ccc2cc(Br)ccc2c1CN1CC=C(c2ccccc2)CC1	6.7	7.7	9.0	12.9
O=C1CSC(c2ccc(Cl)cc2)c2c(n(C3CCCC3)[nH]c2=O)N1 (configuration not stated)	0.5	-4.9	5.3	-0.3
Cc1ccc(C2SCC(=O)Nc3c2c(=O)[nH]n3C2CCOC(C)(C)C2)cc1 (configuration not stated)	-4.3	-6.3	3.4	0.2
CCOC(=O)[C@]1(C#N)[C@@H]2C=CC(C(C)=O)=CN2[C@@H](C(N)=O)[C@@H]1c1ccc(F)cc1	-195.8	-249.9	-171.7	i
COC(=O)[C@]1(O)O[C@@]2(C(=O)OC)c3c(oc4cc(C)cc(O)c4c3=O)[C@H]3c4c(oc5cc(C)cc(O)c5c4=O)C[C@H]1[C@H]32	32.4*	28.8	53.3*	-7.9
CCCC1Cc2cc3c(c(O)c2C(=O)O1)-c1c(c(OC)c2oc4c(O[C@H]5C[C@H](O)[C@H](O[C@H]6C[C@H](O)[C@H](O[C@H]7C[C@H](OC)[C@H](O)C(C)O7)C(C)O6)C(C)O5)ccc(O)c4c(=O)c2c1O)[C@H](O)[C@@H]3O (some centres not stated)	1.0	1.2	37.2*	-60.4
O=C1CCOC[C@]2(CNC[C@H]2c2ccc(F)c(F)c2)N1	0.0	0.0	4.3	11.1
c1ccc(CN2CC[C@@H]3[C@@H](CO[C@@H]3CNc3ncccn3)C2)nc1	-8.0	-18.3	-30.0	-16.2
O=C1CN=C(c2ccccc2)c2ccccc2N1Cc1ccccc1F	0.7	-2.0	-1.0	9.1
COc1ccc(C2SCC(=O)Nc3c2c(=O)[nH]n3C2CCCCC2)cc1 (configuration not stated)	3.7	4.0	67.6*	11.3
COc1cc(O)c2c(O)c3c(c4c2c1C1(C4)C(C)=CCCC1(C)C)C(O)C1(O)CC(=O)C(C(N)=O)=C(O)C1(O)C3=O (configuration not stated)	-142.7	-196.1	-200.0	i
COc1cc(N2CC[C@@H]3OCCN(C)[C@H]3CC2)ncn1	15.4	15.2	11.4	33.5*
c1cnc(NC[C@H]2OC[C@H]3CN(Cc4cccnc4)CC[C@H]32)nc1	-3.7	-8.7	.	-12.8
NCC1OC(OC2C(N)CC(N)C(O)C2O)C(N)C(O)C1O (configuration not stated)	2.6	-2.2	-7.2	-0.1
O=C1CSC(c2ccc(F)cc2)c2c(n(C3CCCCCC3)[nH]c2=O)N1 (configuration not stated)	8.1	11.3	16.9	30.4*
CCC(CC(C)C(=O)O)C(=O)CC/C1=C/C(C)C/C(C)=C/C(C)C(O)C(C)CCC(CCCC/C=C/C(C)CCC(C)OC(=O)CC(CC(=O)O)C(=O)O)OC(=O)CC(C(=O)O)CC(=O)OC1 (configuration not stated)	3.2	-0.1	0.4	32.4*
CN(C)[C@@H]1C(=O)C(C(N)=O)=C(O)[C@@]2(O)C(=O)C3=C(O)c4c(O)cccc4[C@@](C)(O)C3[C@H](O)[C@@H]12 (some centres not stated)	90.1*	87.3*	84.5*	50.4*
C/C=C1/CN2[C@H]3C[C@@]45c6ccccc6N[C@@H]4[C@@H]2C[C@H]1C3(C(=O)OC)[C@@H]5O (some centres not stated)	-23.2	-20.6	-14.1	-98.4
CC(C)n1[nH]c(=O)c2c1NC(=O)CSC2c1ccc(OCc2ccccc2)cc1 (configuration not stated)	1.4	0.0	11.8	2.6
CC(C)=CCCC1(C)C=Cc2c(O)c3c(c(CC=C(C)C)c2O1)O[C@]12C(=C[C@@H]4CC1C(C)(C)O[C@@]2(C/C=C(/C)C(=O)O)C4=O)C3=O (some centres not stated)	76.8*	89.6*	82.2*	37.0*
SMILES	OTUD3 inh	USP28 block	USP17 block	USP30 inh
Cn1c(=O)c2ncnnc2n(C)c1=O	89.7*	96.2*	95.5*	82.9*
CC(C)c1cc2c(c(O)c1O)[C@@]1(C(=O)O)CCCC(C)(C)[C@@H]1CC2	35.9*	39.2*	78.7*	57.4*
CN(C)[C@@H]1C(=O)C(C(N)=O)=C(O)[C@@]2(O)C(=O)C3=C(O)c4c(O)cccc4[C@@](C)(O)[C@H]3C[C@@H]12	24.4	27.7	50.8*	-99.0
CO[C@H]1[C@@H](O)[C@H](C)O[C@H](O[C@H]2[C@H](Oc3cccc4c(O)c5c(=O)oc6ccc(C)c7c(=O)oc(c34)c5c67)O[C@H](C)[C@H](O)[C@@H]2O)[C@@H]1O	51.4*	65.0*	77.5*	-5.8
Cc1ccc(-c2noc(-c3ccc(OCC(=O)N4CCN(C)CC4)cc3)n2)cc1	5.9	0.2	0.3	16.1
CC1CC[C@@]2(NC1)O[C@H]1C[C@H]3[C@@H]4CC=C5C[C@@H](O)CC[C@]5(C)[C@H]4CC[C@]3(C)[C@H]1[C@@H]2C (some centres not stated)	13.7	31.2*	51.7*	37.6*
CO[C@@H]1C[C@H]2C=C[C@H]3[C@H]4O[C@]2(/C(C)=C/[C@@H](C)[C@@H]([C@H](C)O)OC1=O)[C@@H]3[C@H](O)[C@@H](C)[C@H]4OC(=O)c1ccc[nH]1	-17.0	-5.0	-7.5	-8.9
CC1(C)CC(n2[nH]c(=O)c3c2NC(=O)CSC3c2ccccc2)CCO1 (configuration not stated)	17.3	11.3	11.2	32.9*
CN1C(=O)[C@]23CC4=CC=C[C@H](O)[C@H]4N2C(=O)[C@@]1(CO)SS3	-11.3	-16.3	-18.2	50.5*
c1ccc([C@H]2CCN[C@@H]3CCCCN(Cc4cccnc4)[C@H]23)cc1	-11.9	-16.2	-4.6	-68.3
O=C(Nc1cccnc1)[C@H]1CC[C@@H]2[C@@H](CCN2Cc2ccco2)O1	4.2	-1.5	-7.0	-3.5
CC(C)c1cc2c(c(O)c1O)C1(C(=O)O)CCCC(C)(C)C1CC2 (configuration not stated)	46.5*	53.1*	87.8*	80.7*
C[C@@H]1CC[C@@]2(NC1)OC1CC3C4CC=C5C[C@@H](O)CC[C@]5(C)C4CC[C@]3(C)C1[C@@H]2C (some centres not stated)	11.1	5.3	10.0	10.6
CCCCCCC(O)CCCCCC/C=C/[C@H](O)[C@@H](OC(C)=O)[C@H](O)[C@H](N)C(=O)O (some centres not stated)	-13.8	-3.1	35.4*	-24.1
